“And” between values parts separate entries of the source, which are not always exact repeats. Identical values can stand only once. The source holds several records for some structures; these can differ, active in one and inactive in another. The source made the active and inactive calls. Rule for the calls: active = hit-call score of the fitted dose curve at least 0.9, where 1 is the maximum; inactive = score below 0.9.
What was measured:
[1] = read-out: Vascular endothelial growth factor receptor 2 (Homo sapiens) (UniProt P35968); experiment: BSK_4H_VEGFRII: BioMAP Diversity Plus: 4H Assay for Vascular endothelial growth factor receptor 2 (VEGFR2) Biomarker Activity (AID 2283031); conditions: primary human endothelial cells (HUVEC); actives raise or lower the signal;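 for AC50: cell-surface VEGFR2 protein level quantified by ELISA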
How it was run: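 Measured by ELISA after 24 h of compound treatment: VEGFR2 on primary human umbilical vein endothelial cells, fitted in both directions relative to DMSO. Parallel cultures received SRB staining (560 nm) for overt cytotoxicity.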

[2] = read-out: Human Leukocyte Antigen - DR isotype (HLADR), HLA-DRA (gene 3122); experiment: BSK_BE3C_HLADR: BioMAP Diversity Plus: BE3C Assay for Human Leukocyte Antigen - DR isotype (HLADR) Biomarker Activity (AID 2283032); conditions: primary human bronchial epithelial cells; actives raise or lower the signal
How it was run: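 ELISA read-out of HLA-DR on human lung bronchial epithelial primary cells, measured 24 h post-dosing. Both increases and decreases were scored relative to DMSO vehicle.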

[3] = read-out: Vascular cell adhesion molecule 1 (VCAM1), VCAM1 (gene 7412); experiment: BSK_4H_VCAM1: BioMAP Diversity Plus: 4H Assay for Vascular cell adhesion molecule 1 (VCAM1) Biomarker Activity (AID 2283033); conditions: primary human endothelial cells (HUVEC); actives raise or lower the signal
How it was run: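 ELISA read-out of VCAM-1 on human umbilical vein endothelium 24 hours after chemical dosing; gain or loss of signal was fitted relative to DMSO, with sulforhodamine B staining of parallel cultures flagging overt cytotoxicity.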

[4] = read-out: Interferon-gamma inducible Protein 10 (IP10), CXCL10 (gene 3627); experiment: BSK_BE3C_IP10: BioMAP Diversity Plus: BE3C Assay for Interferon-gamma inducible Protein 10 (IP10) Biomarker Activity (AID 2283034); conditions: primary human bronchial epithelial cells; actives raise or lower the signal
How it was run: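 Chemical is dosed onto human lung bronchial epithelial primary cells, cultures are incubated 24 h, and IP-10 is then quantified by ELISA. Gain or loss of signal is fitted in both directions relative to DMSO.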

[5] = read-out: Monokine induced gamma interferon (MIG), CXCL9 (gene 4283); experiment: BSK_BE3C_MIG: BioMAP Diversity Plus: BE3C Assay for Monokine induced gamma interferon (MIG) Biomarker Activity (AID 2283035); conditions: primary human bronchial epithelial cells; actives raise or lower the signal
How it was run: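 ELISA read-out of MIG in human lung bronchial epithelial primary cultures, 24 h post-dosing. Bidirectional curve fit vs DMSO baseline.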

[6] = read-out: Transforming growth factor beta 1 (TGFb1), TGFB1 (gene 7040); experiment: BSK_BE3C_TGFb1: BioMAP Diversity Plus: BE3C Assay for Transforming growth factor beta 1 (TGFb1) Biomarker Activity (AID 2283036); conditions: primary human bronchial epithelial cells; actives raise or lower the signal
How it was run: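 Primary human lung bronchial epithelial cells; compound exposure 24 h; TGF-b1 by ELISA; bidirectional fit, DMSO baseline. Parallel SRB total-protein staining for cytotoxicity.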

[7] = read-out: Plasminogen activator inhibitor-1 (PAI1), SERPINE1 (gene 5054); experiment: BSK_BE3C_PAI1: BioMAP Diversity Plus: BE3C Assay for Plasminogen activator inhibitor-1 (PAI1) Biomarker Activity (AID 2283037); conditions: primary human bronchial epithelial cells; actives raise or lower the signal
How it was run: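 Primary human lung bronchial epithelial cells; chemical dosing; 24 h; PAI-1 measured by ELISA; bidirectional fit referenced to DMSO as negative control.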

[8] = read-out: Urokinase-type plasminogen activator receptor (uPAR), PLAUR (gene 5329); experiment: BSK_BE3C_uPAR: BioMAP Diversity Plus: BE3C Assay for Urokinase-type plasminogen activator receptor (uPAR) Biomarker Activity (AID 2283039); conditions: primary human bronchial epithelial cells; actives raise or lower the signal
How it was run: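 Human bronchial epithelial primary cells; chemical exposure 24 h; uPAR by ELISA; bidirectional fit vs DMSO control.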

[9] = read-out: Interleukin-6 (IL6), IL6 (gene 3569); experiment: BSK_CASM3C_IL6: BioMAP Diversity Plus: CASM3C Assay for Interleukin-6 (IL6) Biomarker Activity for (AID 2283040); conditions: primary human coronary artery smooth muscle cells; actives raise or lower the signal
[10] = read-out: Tissue plasminogen activator (tPA), PLAT (gene 5327); experiment: BSK_BE3C_tPA: BioMAP Diversity Plus: BE3C Assay for Tissue plasminogen activator (tPA) Biomarker Activity (AID 2283041); conditions: primary human bronchial epithelial cells; actives raise or lower the signal
How it was run: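 Primary human lung bronchial epithelial cultures receive test chemical; after 24 h, tPA is quantified by ELISA, and gain or loss of signal is fitted bidirectionally relative to DMSO baseline.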

[11] = read-out: Interleukin-8 (IL8), CXCL8 (gene 3576); experiment: BSK_CASM3C_IL8: BioMAP Diversity Plus: CASM3C Assay for Interleukin-8 (IL8) Biomarker Activity (AID 2283042); conditions: primary human coronary artery smooth muscle cells; actives raise or lower the signal;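 note: IL-8 protein level quantified by ELISA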
[12] = read-out: Human Leukocyte Antigen - DR isotype (HLADR), HLA-DRA (gene 3122); experiment: BSK_CASM3C_HLADR: BioMAP Diversity Plus: CASM3C Assay for Human Leukocyte Antigen - DR isotype (HLADR) Biomarker Activity (AID 2283043); conditions: primary human coronary artery smooth muscle cells; actives raise or lower the signal;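 note: cell-surface HLA-DR protein level quantified by ELISA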
[13] = read-out: Macrophage colony-stimulating factor (MCSF), CSF1 (gene 1435); experiment: BSK_CASM3C_MCSF: BioMAP Diversity Plus: CASM3C Assay for Macrophage colony-stimulating factor (MCSF) Biomarker Activity (AID 2283044); conditions: primary human coronary artery smooth muscle cells; actives raise or lower the signal;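 note: M-CSF protein amount quantified by ELISA after 24 h exposure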
[14] = read-out: Low-density lipoprotein receptor (LDLR), LDLR (gene 3949); experiment: BSK_CASM3C_LDLR: BioMAP Diversity Plus: CASM3C Assay for Low-density lipoprotein receptor (LDLR) Biomarker Activity (AID 2283045); conditions: primary human coronary artery smooth muscle cells; actives raise or lower the signal;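 note: LDLR protein level on the cell surface quantified by ELISA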
[15] = read-out: Monocyte Chemoattractant Protein-1 (MCP1), CCL2 (gene 6347); experiment: BSK_CASM3C_MCP1: BioMAP Diversity Plus: CASM3C Assay for Monocyte Chemoattractant Protein-1 (MCP1) Biomarker Activity (AID 2283046); conditions: primary human coronary artery smooth muscle cells; actives raise or lower the signal;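 note: MCP-1 level quantified by ELISA 24 h after dosing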
[16] = BSK_CASM3C_Proliferation: Cell Proliferation Assessment in the BioMAP Diversity Plus: CASM3C Assay (AID 2283047); conditions: primary human coronary artery smooth muscle cells;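 note: sulforhodamine B total protein stain as relative cell number at 560 nm; sub-confluent cells exposed 48 h before staining; fitted both ways against DMSO so gain or loss of cell number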
[17] = read-out: Monokine induced gamma interferon (MIG), CXCL9 (gene 4283); experiment: BSK_CASM3C_MIG: BioMAP Diversity Plus: CASM3C Assay for Monokine induced gamma interferon (MIG) Biomarker Activity (AID 2283048); conditions: primary human coronary artery smooth muscle cells; actives raise or lower the signal;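 note: MIG protein level measured by ELISA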
[18] = read-out: serum amyloid A (SAA), SAA1 (gene 6288); experiment: BSK_CASM3C_SAA: BioMAP Diversity Plus: CASM3C Assay for serum amyloid A (SAA) Biomarker Activity (AID 2283049); conditions: primary human coronary artery smooth muscle cells; actives raise or lower the signal;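 note: SAA protein level quantified by ELISA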
[19] = BSK_CASM3C_SRB: Viability Assessment in the BioMAP Diversity Plus: CASM3C Assay (AID 2283050); conditions: primary human coronary artery smooth muscle cells;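 note: total protein by SRB staining as cytotoxicity measure in parallel cultures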
[20] = read-out: urokinase plasminogen activator (uPA), PLAU (gene 5328); experiment: BSK_BE3C_uPA: BioMAP Diversity Plus: BE3C Assay for urokinase plasminogen activator (uPA) Biomarker Activity (AID 2283038); conditions: primary human bronchial epithelial cells; actives raise or lower the signal
How it was run: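 ELISA for uPA on human primary bronchial epithelial cultures 24 h post-treatment, gain or loss against DMSO. Parallel SRB staining (0.1% after 10% TCA fixation, 560 nm) assessed overt cytotoxicity.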

Measured: AC50

COc1cnc(OC)n2nc(NS(=O)(=O)c3c(OCC(F)F)cccc3C(F)(F)F)nc12
inactive: [1] | [2] | [3] | [4] | [5] | [6] | [7] | [8] | [9] | [10] | [11] | [12] | [13] | [14] | [15] | [16] | [17] | [18] | [19]
active: [7] 0.0487 µM | [14] 16.8 µM

COC(=O)C(C)Oc1ccc(Oc2ccc(Cl)cc2Cl)cc1 (stereo unspecified)
inactive: [1] | [2] | [3] | [4] | [5] | [6] | [7] | [20] | [8] | [9] | [10] | [11] | [12] | [13] | [14] | [15] | [16] | [17] | [18] | [19]
active: [1] 20 µM | [2] 9.71 µM and 20 µM | [7] 32.5 µM | [9] 32.6 µM

CNC(=S)S
active: [3] 22.4 µM | [8] 11700 nM
not listed: [20]
inactive: all other assays above

O=C(Nc1ccccc1)Nc1ccnc(Cl)c1
active: [2] 34.7 µM | [8] 807 nM | [11] 13 µM | [16] 28.6 µM
inactive: all other assays above

C=CC1(C)OC(=O)N(c2cc(Cl)cc(Cl)c2)C1=O (stereo unspecified)
inactive: all assays above

CC1=C(C(=O)Nc2ccccc2)SCCO1
active: [20] 3.97 µM | [13] 524 nM
inactive: all other assays above

CCCCNC(=O)OCC#CI
active: [1] 22.9 µM and 32.7 µM | [2] 28.8 µM and 31.2 µM | [3] 25.1 µM and 21.8 µM | [4] 34 µM and 31.1 µM | [5] 37 µM and 31.3 µM | [6] 31.2 µM and 32.1 µM | [7] 30.1 µM | [8] 30 µM and 30.4 µM | [9] 32.3 µM and 36.3 µM | [10] 30 µM | [11] 36.6 µM | [12] 30.8 µM and 24.6 µM | [13] 26.4 µM and 15.8 µM | [15] 20.8 µM and 24.5 µM | [16] 6.91 µM and 7.15 µM | [17] 29.5 µM and 28.7 µM | [18] 14.8 µM and 14.3 µM | [19] 30.5 µM and 30.6 µM
inactive: [10] | [14]

C=CCC1=C(C)C(OC(=O)C2C(C=C(C)C)C2(C)C)CC1=O (stereo unspecified)
inactive: [1] | [2] | [4] | [5] | [6] | [7] | [20] | [8] | [9] | [10] | [11] | [12] | [13] | [14] | [15] | [17] | [18] | [19]
active: [1] 21 µM and 29.4 µM and 20 µM | [2] 15.7 µM and 32.3 µM and 30.9 µM | [3] 31.6 µM [middle of 4 runs] | [4] 35 µM and 39 µM | [8] 223 nM | [12] 31.7 µM and 32 µM and 27.9 µM | [14] 16.8 µM and 21 µM | [16] 34.4 µM [middle of 4 runs] | [18] 4.17 µM

C=CCC1=C(C)[C@@H](OC(=O)[C@@H]2[C@@H](C=C(C)C)C2(C)C)CC1=O
active: [1] 35.8 µM | [2] 20 µM | [4] 30.6 µM | [7] 29.5 µM | [14] 20 µM
not listed: [20]
inactive: all other assays above

O=C(O)c1nc(Cl)ccc1Cl
inactive: [1] | [2] | [3] | [4] | [5] | [6] | [7] | [8] | [9] | [10] | [11] | [12] | [13] | [14] | [15] | [16] | [17] | [18] | [19]
active: [2] 28.8 µM | [15] 147 nM

CCOP(=S)(OCC)SCn1c(=O)oc2cc(Cl)ccc21
active: [3] 26.1 µM | [8] 147 nM | [11] 4.25 µM
inactive: all other assays above

From PubChem BioAssay (EPA / NIEHS)
